Experimental data published in ChEMBL document CHEMBL1961873, “Compounds: GSK PKIS; Assays: Nanosyn kinase panel” (2012).

What was measured:
[1] = target: T1, Mitogen-activated protein kinase 12 (Homo sapiens) (UniProt P53778); conditions: at 1 µM;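 note: values are averaged p38gamma kinase inhibition readings, compounds tested at 1 µM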
T1 sequence (whole entry): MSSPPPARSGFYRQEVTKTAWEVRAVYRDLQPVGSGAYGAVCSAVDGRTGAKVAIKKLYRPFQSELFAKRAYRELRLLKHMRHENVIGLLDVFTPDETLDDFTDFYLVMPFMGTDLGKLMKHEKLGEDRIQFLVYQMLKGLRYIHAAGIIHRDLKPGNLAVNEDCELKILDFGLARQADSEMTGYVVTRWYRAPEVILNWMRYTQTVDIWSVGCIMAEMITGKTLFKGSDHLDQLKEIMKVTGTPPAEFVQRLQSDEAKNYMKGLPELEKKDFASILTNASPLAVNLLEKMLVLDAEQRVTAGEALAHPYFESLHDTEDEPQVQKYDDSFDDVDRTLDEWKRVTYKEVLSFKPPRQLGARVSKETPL

[2] = target: SRSF protein kinase 1 (Homo sapiens) (UniProt Q96SB4); conditions: at 0.1 µM
[3] = target: SRSF protein kinase 1 (Homo sapiens) (UniProt Q96SB4); conditions: at 1 µM
[4] = target: Phosphatidylinositol 4,5-bisphosphate 3-kinase catalytic subunit alpha isoform (Homo sapiens) (UniProt P42336); conditions: at 0.1 µM
[5] = target: Phosphatidylinositol 4,5-bisphosphate 3-kinase catalytic subunit alpha isoform (Homo sapiens) (UniProt P42336); conditions: at 1 µM
[6] = target: T2, Phosphatidylinositol 4,5-bisphosphate 3-kinase catalytic subunit delta isoform (Homo sapiens) (UniProt O00329); conditions: at 0.1 µM
T2 sequence (whole entry): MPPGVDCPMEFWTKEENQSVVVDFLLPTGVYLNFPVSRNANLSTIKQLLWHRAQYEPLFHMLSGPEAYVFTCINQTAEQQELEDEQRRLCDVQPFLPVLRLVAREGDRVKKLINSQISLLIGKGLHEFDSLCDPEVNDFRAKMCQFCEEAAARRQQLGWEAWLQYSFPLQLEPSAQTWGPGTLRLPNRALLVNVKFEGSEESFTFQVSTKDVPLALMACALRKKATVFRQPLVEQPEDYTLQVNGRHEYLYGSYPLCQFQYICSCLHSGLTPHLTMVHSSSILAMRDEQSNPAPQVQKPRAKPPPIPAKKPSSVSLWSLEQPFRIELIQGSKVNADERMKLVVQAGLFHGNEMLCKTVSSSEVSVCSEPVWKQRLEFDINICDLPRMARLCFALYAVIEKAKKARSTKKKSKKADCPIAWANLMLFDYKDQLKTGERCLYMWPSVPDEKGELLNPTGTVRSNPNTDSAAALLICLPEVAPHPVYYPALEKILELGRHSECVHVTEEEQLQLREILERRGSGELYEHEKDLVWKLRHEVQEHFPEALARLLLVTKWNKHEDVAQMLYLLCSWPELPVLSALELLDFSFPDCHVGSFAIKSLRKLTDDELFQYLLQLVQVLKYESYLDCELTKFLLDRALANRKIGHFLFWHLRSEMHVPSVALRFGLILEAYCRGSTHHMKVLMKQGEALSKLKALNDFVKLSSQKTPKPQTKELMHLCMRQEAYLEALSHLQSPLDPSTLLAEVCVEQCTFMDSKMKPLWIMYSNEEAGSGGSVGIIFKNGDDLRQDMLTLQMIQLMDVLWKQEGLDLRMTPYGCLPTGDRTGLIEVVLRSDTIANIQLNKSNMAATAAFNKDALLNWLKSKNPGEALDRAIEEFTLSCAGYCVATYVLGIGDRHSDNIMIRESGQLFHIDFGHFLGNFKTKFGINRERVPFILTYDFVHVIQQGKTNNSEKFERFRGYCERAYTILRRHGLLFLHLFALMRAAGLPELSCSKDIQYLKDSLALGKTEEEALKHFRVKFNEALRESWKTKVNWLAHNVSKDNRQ

[7] = target: T2, Phosphatidylinositol 4,5-bisphosphate 3-kinase catalytic subunit delta isoform (Homo sapiens); conditions: at 1 µM
[8] = target: Phosphatidylinositol 4-kinase beta (Homo sapiens) (UniProt Q9UBF8); conditions: at 0.1 µM
[9] = target: Phosphatidylinositol 4-kinase beta (Homo sapiens) (UniProt Q9UBF8); conditions: at 1 µM
[10] = target: Sphingosine kinase 1 (Homo sapiens) (UniProt Q9NYA1); conditions: at 0.1 µM;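 note: mean percent inhibition of SPHK1 activity, measured within the GSK PKIS screening panel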
Sequence of Sphingosine kinase 1 (Homo sapiens) (Q9NYA1 whole entry): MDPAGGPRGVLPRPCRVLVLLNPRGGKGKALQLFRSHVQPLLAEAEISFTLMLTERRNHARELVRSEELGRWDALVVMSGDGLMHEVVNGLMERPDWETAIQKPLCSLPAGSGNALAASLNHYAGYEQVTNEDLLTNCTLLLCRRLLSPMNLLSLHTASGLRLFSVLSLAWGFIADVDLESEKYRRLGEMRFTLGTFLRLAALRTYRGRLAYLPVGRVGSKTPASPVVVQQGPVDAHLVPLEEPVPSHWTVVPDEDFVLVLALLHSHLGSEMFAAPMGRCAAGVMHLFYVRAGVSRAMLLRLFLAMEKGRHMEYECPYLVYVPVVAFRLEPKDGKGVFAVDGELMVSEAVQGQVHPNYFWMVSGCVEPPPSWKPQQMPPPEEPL

Sequence of Phosphatidylinositol 4,5-bisphosphate 3-kinase catalytic subunit alpha isoform (Homo sapiens) (P42336 whole entry, canonical isoform): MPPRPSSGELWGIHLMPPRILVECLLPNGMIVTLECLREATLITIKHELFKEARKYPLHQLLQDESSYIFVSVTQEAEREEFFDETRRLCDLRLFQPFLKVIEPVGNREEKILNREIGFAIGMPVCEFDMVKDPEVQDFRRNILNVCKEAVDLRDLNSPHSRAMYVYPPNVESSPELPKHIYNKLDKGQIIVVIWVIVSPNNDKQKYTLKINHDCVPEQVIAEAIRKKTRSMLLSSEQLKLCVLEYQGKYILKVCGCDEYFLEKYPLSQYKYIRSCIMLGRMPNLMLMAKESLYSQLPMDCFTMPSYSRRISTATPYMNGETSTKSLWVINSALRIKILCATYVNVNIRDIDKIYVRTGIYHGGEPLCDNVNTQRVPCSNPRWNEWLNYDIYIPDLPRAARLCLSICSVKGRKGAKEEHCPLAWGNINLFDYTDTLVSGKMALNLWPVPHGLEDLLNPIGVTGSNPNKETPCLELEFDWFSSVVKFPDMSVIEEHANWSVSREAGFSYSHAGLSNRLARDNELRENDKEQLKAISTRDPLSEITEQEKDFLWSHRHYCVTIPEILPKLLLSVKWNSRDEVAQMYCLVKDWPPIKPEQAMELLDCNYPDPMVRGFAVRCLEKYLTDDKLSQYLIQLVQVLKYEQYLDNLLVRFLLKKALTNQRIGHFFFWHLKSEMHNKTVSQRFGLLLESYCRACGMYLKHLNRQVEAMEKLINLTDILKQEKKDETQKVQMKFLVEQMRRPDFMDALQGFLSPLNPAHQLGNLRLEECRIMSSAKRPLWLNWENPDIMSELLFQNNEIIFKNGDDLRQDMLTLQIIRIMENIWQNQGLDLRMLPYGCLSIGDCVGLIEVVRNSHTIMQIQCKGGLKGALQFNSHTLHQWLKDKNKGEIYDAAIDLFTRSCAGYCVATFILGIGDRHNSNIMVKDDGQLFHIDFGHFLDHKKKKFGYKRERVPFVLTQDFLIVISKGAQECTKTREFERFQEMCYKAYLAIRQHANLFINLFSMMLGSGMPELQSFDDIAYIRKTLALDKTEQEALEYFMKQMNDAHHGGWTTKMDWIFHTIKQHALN
Sequence of Phosphatidylinositol 4-kinase beta (Homo sapiens) (Q9UBF8 2-816 limits assumed): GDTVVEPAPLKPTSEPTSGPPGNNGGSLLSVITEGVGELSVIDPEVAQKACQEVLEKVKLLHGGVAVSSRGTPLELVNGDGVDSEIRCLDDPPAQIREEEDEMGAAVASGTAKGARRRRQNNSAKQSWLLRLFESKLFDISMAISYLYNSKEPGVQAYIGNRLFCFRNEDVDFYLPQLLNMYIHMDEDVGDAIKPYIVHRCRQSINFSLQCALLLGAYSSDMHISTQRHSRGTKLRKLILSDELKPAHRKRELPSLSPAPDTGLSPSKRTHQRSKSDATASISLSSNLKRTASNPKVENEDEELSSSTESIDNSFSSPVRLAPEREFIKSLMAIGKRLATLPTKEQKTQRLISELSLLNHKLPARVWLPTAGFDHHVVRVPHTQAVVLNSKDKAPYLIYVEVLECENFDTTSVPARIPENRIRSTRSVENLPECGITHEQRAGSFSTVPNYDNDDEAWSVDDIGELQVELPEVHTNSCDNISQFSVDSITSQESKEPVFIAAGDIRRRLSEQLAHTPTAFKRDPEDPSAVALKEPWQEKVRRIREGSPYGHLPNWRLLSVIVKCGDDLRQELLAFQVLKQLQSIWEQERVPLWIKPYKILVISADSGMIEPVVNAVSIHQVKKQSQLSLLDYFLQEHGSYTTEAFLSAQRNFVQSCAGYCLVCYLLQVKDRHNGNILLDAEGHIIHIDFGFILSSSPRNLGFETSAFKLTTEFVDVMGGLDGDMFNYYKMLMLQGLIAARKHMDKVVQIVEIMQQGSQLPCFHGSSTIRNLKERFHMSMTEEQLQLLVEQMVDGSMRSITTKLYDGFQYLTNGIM
Sequence of SRSF protein kinase 1 (Homo sapiens) (Q96SB4 whole entry, canonical isoform): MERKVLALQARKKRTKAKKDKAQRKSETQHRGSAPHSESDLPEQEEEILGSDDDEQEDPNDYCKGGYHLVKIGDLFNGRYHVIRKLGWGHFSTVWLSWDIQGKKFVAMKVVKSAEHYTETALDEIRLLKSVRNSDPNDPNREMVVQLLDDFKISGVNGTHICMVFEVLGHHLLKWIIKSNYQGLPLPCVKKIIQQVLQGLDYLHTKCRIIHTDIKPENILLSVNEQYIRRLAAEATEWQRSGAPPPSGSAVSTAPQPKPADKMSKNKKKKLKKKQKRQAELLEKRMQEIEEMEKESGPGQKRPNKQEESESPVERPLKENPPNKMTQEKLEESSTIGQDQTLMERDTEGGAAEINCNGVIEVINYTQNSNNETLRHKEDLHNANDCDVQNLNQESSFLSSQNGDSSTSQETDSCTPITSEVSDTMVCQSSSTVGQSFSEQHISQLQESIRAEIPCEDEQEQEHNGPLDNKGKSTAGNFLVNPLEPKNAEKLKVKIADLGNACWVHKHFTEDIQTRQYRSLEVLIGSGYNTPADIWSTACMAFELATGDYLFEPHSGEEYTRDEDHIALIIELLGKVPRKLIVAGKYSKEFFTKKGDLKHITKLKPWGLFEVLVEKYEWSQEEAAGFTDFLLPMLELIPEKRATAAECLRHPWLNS

SMILES	inhibition [1] [%]	inhibition [2] [%]	inhibition [3] [%]	inhibition [4] [%]	inhibition [5] [%]	inhibition [6] [%]	inhibition [7] [%]	inhibition [8] [%]	inhibition [9] [%]	inhibition [10] [%]
NS(=O)(=O)c1ccc(N/N=C2\C(=O)Nc3ccc4ncccc4c32)cc1	18.9	-3.05	-3.18	1.35	7.38	1.9	8.23	1.16	0.49	-2.17
[O-][S+]1CCN(Cc2ccc(-c3ccc4ncnc(Nc5ccc(OCc6cccc(F)c6)c(Cl)c5)c4c3)o2)CC1	4.04	-1.9	-2.12	5.72	6.58	2.17	6.89	0.59	-7.5	-0.15
CCOc1ccc2c(-c3ccnc(Nc4cccc(C(F)(F)F)c4)n3)cnn2n1	0.81	-3.06	-3.22	2.25	3.21	-0.36	0.32	-2.42	-0.91	0.68
CCc1nn2ncccc2c1-c1ccnc(NC2CC2)n1	3.05	-1.37	-0.37	1.28	1.26	0.07	0.87	5.11	8.09	-2.72
COC(=O)c1sc(-n2cnc3cc(OC)c(OC)cc32)cc1OCc1ccccc1C(F)(F)F	2.9	-3.05	-6.39	4.25	4.16	2.55	4.61	-0.98	-2.56	-3.91
CCn1c(-c2nonc2N)nc2c(C#CC(C)(C)O)ncc(OC3CCNCC3)c21	3.11	-3.24	-2.54	2.27	1.82	-0.02	0.63	4.47	0.66	-1.2
c1ccc(-c2nc3n(c2-c2ccc4c(c2)OCO4)CCC3)nc1	1.88	-0.51	-1.84	5.05	7.23	6.67	8.16	-3.19	-2.19	-1.79
COc1ccc(CNC(=O)c2ccc(-c3cc(-c4nnc(C)o4)ccc3C)cc2)cc1	2.59	2.79	9.14	0.29	-1.87	-0.28	-2.1	3.82	0.88	1.51
CCNC(=O)O[C@H]1CN[C@H](C#Cc2cc3ncnc(Nc4ccc(OCc5cccc(F)c5)c(Cl)c4)c3s2)C1	0.98	-1.03	-0.8	3.18	29	2.96	17.2	-1.09	0.43	0.82
COc1ccc(-c2oc3ncnc(N)c3c2-c2ccc(NC(=O)Nc3cc(C(F)(F)F)ccc3F)cc2)cc1	17.6	1.18	34.5	2.34	20.6	2.28	22.4	6.88	5.84	0.16
COc1ccc2[nH]c3c4[nH]c5ccc(OC)cc5c4c4c(c3c2c1)C(=O)NC4=O	1.03	-1	6.5	6.77	14.6	4.48	10.1	-1.55	-0.12	-3.65
Cc1ccc(O)cc1Nc1ccnc2cc(-c3ccccn3)ccc12	3	-1.63	-2.47	2.72	7.92	2.39	15.8	-2.37	-0.81	0
CN1CCC(n2cnc(-c3ccc(F)cc3)c2-c2ccnc(N)n2)CC1	2.49	-1.72	-1.48	1.81	5.12	4.38	27.1	1.13	3.14	-2.21
CS(=O)(=O)CCNCc1coc(-c2ccc3ncnc(Nc4ccc(OCc5ccccc5)cc4)c3c2)c1	3.41	-2.53	-3.45	2.17	3.25	0.39	0.49	-2.05	-3.75	4.73
CNC(=O)c1cccc(C#Cc2cncnc2Nc2ccc(OCc3cccc(F)c3)c(Cl)c2)c1	-0.21	-1.88	0.32	0.38	-2.56	0.74	-1.1	1.78	1.45	0.36
COc1ccc2c(-c3ccnc(Nc4cccc(OC(F)(F)F)c4)n3)cnn2n1	2.47	-0.39	3.84	2.57	6.99	0.71	5.67	0.16	2.84	0
Nc1nc(-c2ccc(F)cc2)c(-c2ccc3ncccc3n2)s1	2.9	-1.42	1.42	7.33	20.4	7.18	32.8	8.12	7.23	0.08

SMILES	inhibition [1] [%]	inhibition [2] [%]	inhibition [3] [%]	inhibition [4] [%]	inhibition [5] [%]	inhibition [6] [%]	inhibition [7] [%]	inhibition [8] [%]	inhibition [9] [%]	inhibition [10] [%]
FC(F)(F)c1cccc(-c2nn3ncccc3c2-c2ccnc(Nc3ccc4c(c3)OCCO4)n2)c1	2.93	-2.68	-5.33	1.87	3.02	1.36	4	-4.9	3.59	-1.16
Fc1ccc(-c2cc(-c3c[nH]nc3-c3ccccn3)ccn2)cc1	3.28	-0.82	1.31	4.44	3.51	2.06	3.22	-6.09	-0.81	1.6
CCCN1CCC(c2ccc(Nc3nc(Nc4cc(F)ccc4C(N)=O)c4cc[nH]c4n3)c(OC)c2)CC1	2.82	-0.15	12.7	3.82	3.17	2.18	13.3	-9.61	-8.79	-0.97
CCn1cc(-c2ccnc3[nH]ccc23)c(-c2cccc(NC(=O)Nc3ccc(OCc4ccccc4)cc3)c2)n1	-0.76	-3.33	-4.16	-0.66	0.08	-0.3	1.17	2.47	-1.05	-0.21
COc1cc2ncn(-c3cc(OCc4ccccc4C(F)(F)F)c(C(=O)N(C)C)s3)c2cc1OC	0.94	-1.25	-2.46	0.78	1.16	0.51	2.3	2.07	0.96	2.3
CCn1c(-c2nonc2N)nc2ccccc21	1.22	-2.61	-2.83	3.75	1.82	3.37	3.25	7.06	0.95	0.28
COc1ccc(-c2cc(-c3c[nH]nc3-c3ccccn3)ccn2)cc1	2.33	-1.02	2.7	3.47	1.91	-0.37	0.72	2.38	2.14	1.57
CS(=O)(=O)CCNCc1ccc(-c2ccc3ncnc(Nc4ccc(OCc5ccccc5)c(C(F)(F)F)c4)c3c2)o1	2.8	-2.41	-1.93	4.02	4.89	0.55	2.2	-0.29	1.06	0.51
CC1=C(C(=O)Nc2cc(Cl)c3[nH]ncc3c2)C(c2ccc(C(F)(F)F)cc2)CC(=O)N1 (stereo not given)	2.49	-1.04	-1.39	2.86	6.37	1.38	4.61	3.72	1.77	6.22
CCN(CC)S(=O)(=O)c1ccc(OC)c(Nc2ncc(-c3ccccc3)o2)c1	0.41	1.34	2.14	-0.56	-2.02	-0.81	-1.28	1.63	0.66	0.47
CCN1CCC(CC(=O)Nc2n[nH]c3nnc(-c4cccc(F)c4F)cc23)CC1	1.97	-2.57	-3.98	3.38	2.58	2.16	1.94	2.58	-1.91	0.09
NS(=O)(=O)c1ccc(Nc2ncc(-c3ccccc3)o2)cc1	1.81	-0.91	0.75	3.75	2.69	0.62	3.33	-3.61	4.39	0.6
CCCN(CCS(C)(=O)=O)Cc1ccc(-c2ccc3ncnc(Nc4ccc(OCc5cccc(F)c5)c(Cl)c4)c3c2)o1	1.28	-1.14	-0.67	0.82	4.19	0.06	6.07	1.73	0.08	7
CNC(=O)c1cncc(/C=C/c2ccccc2Cl)c1	-0.18	0.65	3.33	1.22	1.59	0.5	0.38	3.54	1.28	0.48
COc1ccc(-c2cc3c(N)ncnc3o2)cc1	-1.89	-1.58	1.06	-1.98	-0.52	-0.57	0.07	-0.47	-0.47	9.34
COC(=O)Nc1nc2ccc(S(=O)(=O)c3ccc(NC(=O)Nc4cc(C(F)(F)F)ccc4F)cc3)cc2[nH]1	2.36	-1.52	-4.55	0.87	2.69	2.19	2.98	1.19	1.36	-0.71
